ChEMBL document CHEMBL3988442, “University of Dundee, Small-Polar-MMV Screening Library” (2021)
Out of some 66,000 compounds screened, about 960 (1.5%) showed an effect of 50% or more. The list comes from a sample in which strong results are over-represented; it also holds similar structures and randomly drawn compounds.

Test system: Trypanosoma brucei
Test: Trypanosoma brucei 72 hour study
Assay type: functional, organism-based
Parameters: scale not given: in the data most compounds retested in dose-response had high values

SMILES	Percent Effect (30.3 µM, […]) [%]	Percent Effect (30 µM, 30.03 µM) [%]
Cc1nc(CN2CCCC3(CCN(c4cnn(C)c4)C3=O)C2)cs1.O=C(O)C(F)(F)F (stereo not given)	-9.884	–
O=C(Nc1ccccc1)N1C(CN2CCOCC2)[C@]2(O)CC[C@H]1CC2 (stereo not given in full)	6.609	–
Cc1nc(CN2CCCC(N(C)CCCc3ccccc3)C2)no1 (stereo not given)	-9.572	–
CN1C(=O)CC(c2cnn(C)c2)C12CCN(CC1CCOCC1)CC2.O=C(O)C(F)(F)F (stereo not given)	-2.852	–
CN(C)C(=O)c1cc2c(nc1NCC1CC1)CCNCC2	-109.7	–
CN1CCN(Cc2cnc3n2CCN(CCc2ccccc2)C3)CC1.O=C(O)C(F)(F)F.O=C(O)C(F)(F)F.O=C(O)C(F)(F)F	-12.43	–
CN(C)S(=O)(=O)c1cccc(CNc2cc(CO)ccc2Cl)c1	18.15	–
CCNC(=O)[C@@H]1C[C@H](N)CN1Cc1ccc(Sc2ccc(C)cc2)o1	18.4	–
COc1cc(N2CCC3(CCN(Cc4cccnc4)C3=O)C2)ncn1 (stereo not given)	-84.3	–
O=C(c1ccc[nH]1)N1CCn2cc(Cn3cncn3)nc2C1	–	-19.87
CN1CCN(C(=O)C2CCN(c3cccnn3)CC2)CC1	-20.3	–
CCOc1cc([C@H]2N[C@@H](c3nc(C)cs3)Cc3ccsc32)ccc1OC	85.49	–
Cc1nc(C2(O)CCCNCC2)sc1CCOc1ccccc1Cl.Cl (stereo not given)	102.3	–
Cc1noc([C@]23COC[C@H]2CN(C(=O)CN(C)C)C3)n1.O=C(O)C(F)(F)F	106.1	–
CCOc1ncccc1CNC(=O)NC1CCOc2ccccc21 (stereo not given)	-12.87	–
Cc1noc(C)c1CN1C[C@@H]2COC[C@H](C(=O)N3CCOCC3)[C@@H]2C1.O=C(O)C(F)(F)F	-95.08	–
CN(C)[C@@H]1CN(Cc2ccc(O)cc2)C[C@H]1c1cn(C)c2ccccc12.Cl	10.26	–
CN1CCN(c2ncnc3c2CCN(S(=O)(=O)C2CC2)CC3)CC1.O=C(O)C(F)(F)F	-13.78	–
CN(CC1COc2ccccc2O1)C(=O)C1=NN(C)C(=O)CC1 (stereo not given)	–	-29.23
CCc1ccc(CN2CCCCC2c2n[nH]cc2-c2cc(C)no2)cc1.Cl (stereo not given)	53.31	–
CC(Nc1ccc(C#N)cc1F)c1cccc(S(N)(=O)=O)c1 (stereo not given)	–	35.16
COc1cccc(NC(=O)N(CCO)Cc2ccsc2)c1	–	51.17
Cc1ncc(CN2CCCC(O)(c3ccc(F)cc3)CC2)n1C.O=C(O)CC(O)(CC(=O)O)C(=O)O (stereo not given)	5.795	–
COc1ccc(CN2CCOCC3(CCN(C4CCOCC4)C3)C2)cc1.O=C(O)C(F)(F)F.O=C(O)C(F)(F)F (stereo not given)	–	20.44
COc1cccc(CNC2CCCOc3cc(C)ccc32)n1 (stereo not given)	–	-17.07
